Screening data as filed in PubChem BioAssay.
Rows were chosen to be rich in hits. Some 2.3% of all compounds tested hit in one or more screens of this group.
GLD-1 TGE inh – GLD-1-TGE RNA interaction inhibition (C. elegans); purified GLD-1 + fluorescein TGE RNA, fluorescence polarization; inhibition, % at 5.96 µM; 320,000 tested, 0.44% active;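 active = percent inhibition above a per-plate cutoff, the plate mean of test compounds plus 3 SD, cut at about 30% in these data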;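 note: 0% = DMSO wells with GLD-1 and probe and 100% = wells lacking GLD-1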
Target sequence (Q17339 whole entry, looked up): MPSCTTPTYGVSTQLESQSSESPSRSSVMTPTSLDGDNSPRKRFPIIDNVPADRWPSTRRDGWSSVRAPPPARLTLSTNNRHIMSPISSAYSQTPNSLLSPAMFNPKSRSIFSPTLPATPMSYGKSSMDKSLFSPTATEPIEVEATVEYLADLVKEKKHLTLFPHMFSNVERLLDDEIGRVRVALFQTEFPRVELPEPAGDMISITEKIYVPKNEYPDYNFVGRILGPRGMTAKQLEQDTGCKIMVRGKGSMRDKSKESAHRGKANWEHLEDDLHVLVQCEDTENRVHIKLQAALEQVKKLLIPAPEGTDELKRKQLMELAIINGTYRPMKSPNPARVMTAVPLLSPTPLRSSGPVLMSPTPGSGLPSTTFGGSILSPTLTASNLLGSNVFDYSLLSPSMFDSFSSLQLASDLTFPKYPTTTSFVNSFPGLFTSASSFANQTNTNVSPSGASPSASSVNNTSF
Bcl-xL primary – blocks human Bcl-xL binding to Bim BH3 peptide; Q07817; GST-Bcl-xL / FITC-Bim BH3 peptide fluorescence polarization; inhibition, % at 10.9 µM; 320,000 tested, 0.7% active; AID 2129;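 active = inhibition above the mean of all tested compounds plus 3 SD, cutoff set per campaign, cut at about 30% in these data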;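 note: 0% = DMSO wells and 100% = unlabeled Bim-BH3 peptide competitor; inhibitors lower millipolarization by displacing the labeled peptide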
Mcl1-Noxa inh – disrupts binding of human Mcl-1 to Noxa peptide; inhibition, % at 21.7 µM; Q07820; TR-FRET Mcl-1/Noxa peptide binding, 2 h; AID 1022; 220,000 tested, 1.5% active;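 active = compounds that cut the protein-peptide binding signal by more than 50% relative to plate controls in a single-dose test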;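 note: His-tagged Mcl-1 with rhodamine Noxa BH3 peptide and terbium anti-His antibody; 0% = Mcl-1 plus Noxa peptide wells and 100% = peptide-only wells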
Bim-Mcl-1 – inhibitors of Bim-Mcl-1 interaction, human. Q07820. Bead-based flow cytometry, Bim peptide-Mcl-1 binding. inhibition, % at 10 µM. 190,000 tested, 0.1% active; in the data active = inhibition above about 40%;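 note: 0% = no compound tracer wells and 100% = peptide blocker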
MCL1 BIM primary – MCL1-BIM-BH3 interaction inhibition (human); GST-MCL1 / FITC-Bim-BH3 fluorescence polarization; inhibition, % at 10.9 µM; 320,000 tested, 0.68% active; AID 2057;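 active = inhibition above the mean inhibition of all tested compounds plus 3 SD, set per campaign, cut at about 40% in these data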;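 note: 0% = DMSO wells and 100% = unlabeled Bim-BH3 peptide control; higher means more loss of mP so more displacement of Bim peptide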
Mcl1 Bid PPI – disrupts binding of human Mcl-1 to Bid peptide. Q07820. TR-FRET Mcl-1/Bid-Dy647 peptide binding, 1536-well. inhibition, % at 21.7 µM. 220,000 tested, 0.97% active. AID 1021;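 active = compounds that cut the binding signal by more than half at the single screening dose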;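 note: His-tagged Mcl-1 with europium anti-His antibody binding Bid BH3 peptide; 0% = Mcl-1 plus peptide wells and 100% = peptide-only wells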
The depositor's hits bear a star; / = no result given.

SMILES	GLD-1 TGE inh	Bcl-xL primary	Mcl1-Noxa inh	Bim-Mcl-1	MCL1 BIM primary	Mcl1 Bid PPI
Cc1cc(C)cc(OCC(=O)NCCc2nc3ccccc3[nH]2)c1	-5	47*	10	-5	10	-25
Cc1ccc2nc(-c3ccc(NC(=O)CSCC(=O)O)cc3)sc2c1	-1	10	9	/	0	19
Cc1ccc(C)c(S(=O)(=O)ON2C(=O)c3ccccc3C2=O)c1	0	-1	60*	-15	-8	-48
O=S(=O)(c1ccc(SCCOc2ccc(Cl)cc2)nc1)N1CCCC1	1	5	/	/	1	/
Cc1cc2oc(C(=O)Nc3ccc(S(=O)(=O)Nc4nccs4)cc3)cc(=O)c2cc1Cl	4	5	62*	7	8	26
O=C(Nc1ccc(O)cc1)C1CC=CCC1 (stereo unspecified)	-3	7	56*	6	7	-59
CCCCCOc1ccc(/C=c2\sc3nc(=O)c(-c4ccccc4)nn3c2=O)cc1OC	1	-4	21	-9	-14	-16
COc1cc(/C=N/Nc2nc3ccccc3s2)cc([N+](=O)[O-])c1O	-5	34*	32	/	17	13
Cc1[nH]n(-c2ncc(-c3ccccc3)s2)c(=O)c1C(c1ccc(Cl)cc1)C(C#N)C#N (stereo unspecified)	0	12	81*	0	10	18
O=C(O)CCc1cc(I)c(Oc2ccc(O)c(I)c2)c(I)c1	/	/	69*	/	/	27
O=c1oc2ccc3ccccc3c2cc1-c1nnc(-c2ccccc2)o1	-4	6	38	0	3	20
CCOc1ccc(N(C)S(=O)(=O)c2ccc3[nH]cc(C(=O)NCC4CCCO4)c(=O)c3c2)cc1 (stereo unspecified)	1	5	45	4	-6	11
O=c1c2ccccc2sn1-c1cc(S(=O)(=O)N2CCOCC2)ccc1N1CCCC1	4	15	64*	-16	11	-108
O=S(=O)(c1ccc(F)cc1)N1CCC2(CC1)OCCN2S(=O)(=O)c1cccs1	7	-1	/	/	-5	/
Cc1ccc(C)c(N2CCN(C(=O)c3cc4ccccn4n3)CC2)c1	24	49*	-2	-4	44*	-9
CC(=O)N(C)c1ccc(NS(=O)(=O)c2cccc3nsnc23)cc1	-1	0	/	/	5	/
COc1cccc(CN2CCSCC2)c1	-2	3	41	0	0	62*
COCCn1cnnc1SCC(=O)Nc1cccc(S(=O)(=O)N2CCCCCC2)c1	-1	-7	2	-1	-24	54*
CCCN1CCC(NC(=S)Nc2ccc(C(=O)OCC)cc2)CC1	4	2	0	-5	5	84*
COc1ccccc1NC(=O)Cc1nnc(SCC(=O)Nc2nccs2)n1C	-6	-2	/	/	-3	/
O=c1c(C(c2ccccc2)c2c(O)sc3ccccc3c2=O)c(O)sc2ccccc12	10	8	53*	-5	8	71*
COc1ccc(NC(=O)CSc2sc3c(O)cc(=O)[nH]c3c2C#N)c(OC)c1	2	14	/	/	20	/
CCOc1ncccc1C(=O)OCC(=O)N(CC(C)C)C1CCS(=O)(=O)C1 (stereo unspecified)	0	91*	-16	0	1	-21
CCN(c1ccccc1)S(=O)(=O)c1ccc(OC)c(NC(=O)c2cc(F)c(F)c(F)c2F)c1	-4	/	/	/	/	/
Cc1cccc(N(C(=O)CCC(=O)Nc2cc(C)on2)C(C(=O)NC2CCCC2)c2ccccc2)c1 (stereo unspecified)	4	2	/	/	2	/
SMILES	GLD-1 TGE inh	Bcl-xL primary	Mcl1-Noxa inh	Bim-Mcl-1	MCL1 BIM primary	Mcl1 Bid PPI
CC(=O)Nc1ccc(S(=O)(=O)N2CCN(C(=O)C3COc4ccccc4O3)CC2)cc1 (stereo unspecified)	4	2	/	/	5	/
CC1Oc2cc3oc4c(O)c(O)ccc4c(=O)c3c(O)c2C1(C)C (stereo unspecified)	31*	10	/	/	13	/
O=C(NC1CCCCC1)C(c1cccs1)N(C(=O)C(F)(F)F)c1ccccc1 (stereo unspecified)	-1	-2	2	-5	1	9
Cc1c(Br)c(C(=O)NNC(=O)c2ccc(C(C)(C)C)cc2)nn1C	4	4	0	/	5	-10
O=C(Nc1ccc(Cl)c(Cl)c1)NC1CCS(=O)(=O)C1 (stereo unspecified)	-4	-1	/	/	-7	/
Cc1ccc(C)c(NC(=O)CSc2nnc(-c3ccco3)o2)c1	-1	7	2	0	-2	2
CCSc1ncc(/C=N/Nc2ccc([N+](=O)[O-])cc2)n1C	-12	-35	80*	-3	-65	41
COc1ccc2cc(C3(C)NC(=O)N(CC(=O)NCCC4=CCCCC4)C3=O)ccc2c1 (stereo unspecified)	2	-2	10	4	-2	-5
COc1ccccc1NC(=O)C(=O)N/N=C/c1ccc([N+](=O)[O-])s1	/	/	93*	4	/	93*
Cc1ccc(C(C)C)cc1OCC(=O)Nc1ccc(N2CCCCC2)cc1	-5	0	/	/	2	/
Cc1ccc2nc(-c3ccc(NC(=O)CCN4C(=O)c5ccccc5C4=O)cc3)sc2c1	6	-1	49	-2	-7	56*
COc1ccc(Br)cc1CN1CCC(N2CCCC2)CC1	0	7	/	/	0	/
O=C(O)c1cc([N+](=O)[O-])cc2c1C=Cc1ccccc1O2	8	7	/	/	11	/
CC1=C(SCCC#N)S/C(=C2\SC(C)=C(SCCC#N)S2)S1	4	13	74*	-7	16	96*
CC1=CC(=O)C=C(C)C1=NOC(=O)c1cccc([N+](=O)[O-])c1	-8	11	53*	-3	6	-10
Cc1cc(NC(=O)CSc2ccc3ccccc3c2)no1	-3	2	53*	0	13	30
Cc1nnc(Sc2cc(NCCCO)c([N+](=O)[O-])c3nonc23)s1	/	/	79*	-3	/	-79
CCOC(=O)C1Cc2cc3c(cc2C1=O)CC(C(=O)OCC)C3=O (stereo unspecified)	/	/	8	0	/	4
O=c1[nH]c(CSc2ncccn2)nc2c1cnn2-c1ccccc1	-6	4	58*	-7	6	-19
O=C(Nc1ccc(Cl)c(Cl)c1)c1ccc(Cl)c(Cl)c1	2	5	9	/	2	-24
CCOC(=O)CCc1cnccc1-c1cccc(OC)c1O	4	1	/	/	2	/
C=CCN1C(=O)/C(=C2/Sc3ccccc3N2CCCS(=O)(=O)O)SC1=S	-2	16	71*	0	35	-10
CCc1ccc(CCC(=O)Nc2sc3c(c2C#N)CCCC3)o1	-1	2	10	5	9	-58
O=C(NCc1nc2ccccc2[nH]1)C1=C[C@@H](c2ccc(C(F)(F)F)cc2)C[C@@H](OCCCCO)O1	-2	1	/	/	5	/
N#C/C(=C\Nc1ccc2cn[nH]c2c1)c1nc(-c2ccc(Cl)cc2)cs1	-9	-6	53*	1	-15	58*
CN1CCN(C(=O)c2cc(=O)c3cc(Cl)cc(Cl)c3o2)CC1	2	4	/	/	-1	/
CNc1ccc(Br)cc(C(=O)/C=C/c2cccc(OC)c2OC)c1=O	16	12	70*	19	5	0
CCN(CC)CCNC(=O)c1ccc(CS(=O)(=O)c2ccc(Br)cc2)o1	1	-4	9	-2	0	58*
